This note sets out measurements from PubChem BioAssay AID2315 (National Center for Advancing Translational Sciences (NCATS), 2010).

The structures appear in SMILES notation. The whole screen tested about 290,000 compounds, of which about 27,000 (9.3%) were called active. No stated cut-off is given here; in the data, active means inhibition mostly above about 28% (no sharp cut-off); inactive means mostly below about 43%. The list comes from a sample in which actives are over-represented; it also holds similar structures and randomly drawn compounds.

The experiment can be described thus: A qHTS for Small Molecule Inhibitors of Shiga Toxin. Further: 0% is about no effect. As to conditions: Vero cells, Shiga toxin protein synthesis inhibition reporter; at 38.7 µM, active compounds read high.
The inhibition is the drop in the measured response relative to a control, in per cent. Consider `O=C(Nc1ccc(Br)cc1)c1cc(S(=O)(=O)Nc2ccccn2)ccc1Cl`, for which the inhibition is -18.3% (inactive).

Regarding `O=C(CS(=O)(=O)c1ccccc1)Nc1ccc(S(=O)(=O)Nc2ccccn2)cc1`, the inhibition is -7.44% (inactive).

As for `Cc1c(NC(=O)Nc2ccccc2)cccc1[N+](=O)[O-]`, the inhibition was -38.1% (inactive).

Take `CC1=CCC2C(=O)N(c3cccc(C(=O)NC(C)c4ccccc4)c3)C(=O)C2C1` (configuration not stated): the inhibition was -6.84% (inactive).

On to `CN1C/C(=C/c2cccs2)C(=O)/C(=C\c2cccs2)C1`, for which the inhibition was 66.1% (inactive).

For the compound `CC(=O)OCC(NC(=O)C(Cc1ccccc1)NC(=O)OC(C)(C)C)C1OC(n2ccc(=O)[nH]c2=O)C(OC(C)=O)C1OC(C)=O` (configuration not stated), the inhibition is 7.84% (inactive).

For `COc1ccc(C(=O)Nc2ccc(NC(=O)C(C)C)nc2)cc1`, the inhibition is 22.3% (inactive).

Consider `O=C1c2ccccc2C(Nc2ccc3c(c2)OCCO3)N1Cc1ccco1` (configuration not stated), for which the inhibition is 75.3% (active).

Consider `COC(=O)c1cc(NC(=O)c2cccnc2)ccc1N1CCOCC1`, for which the inhibition was 26.8% (inactive).

With `COc1ccc(N2C(=O)C(CC(=O)Nc3ccccc3)N(Cc3ccc(OC)c(OC)c3)C2=O)cc1` (configuration not stated), the inhibition is 40.7% (inactive).

`Cc1cc(C(F)F)n2nc(C(=O)Nc3ccc(S(=O)(=O)NC45CC6CC(CC(C6)C4)C5)cc3)nc2n1`: the inhibition was -15.3% (inactive).

For `O=C(Nc1ccccc1N1CCCC1)c1ccc2ccccc2c1`, the inhibition was 58.1% (inactive).

Take `Cn1c(CCc2ccccc2)nnc1SCC(N)=O`: the inhibition is -2.98% (inactive).

For `Cc1cccc(CCNS(=O)(=O)c2ccc3c(c2)NC(=O)CO3)c1`, the inhibition is -6.16% (inactive).

As to `NS(=O)(=O)c1ccc(Nc2nc(-c3ccccc3)cs2)cc1`, the inhibition was 17.7% (inactive).

For `COC(=O)c1cc(Cl)c(NC(=O)c2ccco2)cc1OC`, the inhibition is 29.6% (inactive).

Turning to `O=C1C(=O)N(CCCN2CCOCC2)C(c2ccc([N+](=O)[O-])cc2)/C1=C(\O)c1ccc2c(c1)OCCO2` (configuration not stated), the inhibition was 22.5% (inactive).

For the compound `Cc1ccc(CN2CCCOCCS2(=O)=O)cc1`, the inhibition is -6.69% (inactive).

In the case of `O=C(NCc1cn2ccsc2n1)Nc1ccc(Cl)cc1`, the inhibition is -6.11% (inactive).

As to `O=C(/C=C/c1ccco1)Nc1ccc(Oc2ccccc2)cc1`, the inhibition was 80.2% (active).

On to `CS(=O)(=O)N(CC(=O)N1CCN(c2cccc(Cl)c2)CC1)c1ccccc1`, for which the inhibition is -4.1% (inactive).

`COc1ccc(/C=N/OCC(=O)N(Cc2ccccc2)c2ccccc2C(=O)O)cc1`: the inhibition is -13.4% (inactive).

In the case of `Cn1cnnc1SCC(=O)NNC(=O)COc1ccc(Br)cc1`, the inhibition is 1.38% (inactive).

As for `COc1ccc2occ(C(=O)c3ccc(N=C(C)N(C)C)cc3)c2c1`, the inhibition is 62% (active).

Take `COc1cc(C(C)=O)ccc1OC(=O)CN1C(=O)c2ccccc2C1=O`: the inhibition was -4.18% (inactive).

`CCn1c2ccccc2c2cc(NC(=O)C/C(C)=N/NC(=O)c3ccccc3N)ccc21`: the inhibition is 131% (active).

With `Cn1c(NC(=O)c2ccc3c(c2)OCO3)cc(=O)n(C)c1=O`, the inhibition was -7.32% (inactive).

On to `Cc1ccc2[nH]c(=O)c(CC(=O)O)c(-c3ccccc3)c2c1`, for which the inhibition was 1.65% (inactive).

Take `Cc1cc(N2C(=O)C(O)=C(C(=O)c3ccc(C)o3)C2c2ccc(OCc3ccccc3)cc2)no1` (configuration not stated): the inhibition was -3.21% (inactive).

For the compound `O=C(NCCCN1CCCC1=O)C(=O)NCC1OCCN1S(=O)(=O)c1ccc(Br)cc1` (configuration not stated), the inhibition is 22.9% (inactive).

On to `CCN(CC)S(=O)(=O)c1ccc(NC(=O)c2cccnc2Cl)c(NC(=O)c2cccnc2Cl)c1`, for which the inhibition is -4.86% (inactive).

For the compound `CC(=O)Nc1ccccc1NC(=O)c1cc(C)cc(C)c1`, the inhibition is -6.09% (inactive).

Consider `Cc1c(Cl)cccc1NC(=S)NCC(O)c1ccccc1` (configuration not stated), for which the inhibition is 8.12% (inactive).

Take `CCn1c(SCC(=O)NC2=NCCS2)nnc1C(C)NC(=O)c1ccccc1F` (configuration not stated): the inhibition was -15.6% (inactive).

Regarding `O=C(NCC1CCCO1)/C(=C/c1ccc(Cl)cc1)NC(=O)c1ccccc1` (configuration not stated), the inhibition is -1.77% (inactive).

With `COc1cccc(NC(=O)C/C(C)=N/NC(=O)C2CCCCC2)c1`, the inhibition is 5.94% (inactive).

`O=C(COC(=O)c1ccccc1)Nc1ccccc1Sc1ccccc1`: the inhibition is -9.76% (inactive).

On to `COc1cccc(CNc2ncc(-c3ccccc3)n2C)c1`, for which the inhibition is 20.5% (active).

Turning to `COc1ccccc1N1CCN(C(=O)CCS(=O)(=O)c2ccc3c(c2)NC(=O)C(C)S3)CC1` (configuration not stated), the inhibition is -1.86% (inactive).

For `c1ccc(-c2cnc(CN3CCN(c4ccccc4)CC3)o2)cc1`, the inhibition was -3.91% (inactive).

Consider `COC(=O)c1ccc2c(C(C)(C)O)c(C(C)(C)O)[nH]c2c1`, for which the inhibition is 25.7% (active).

Take `Cc1cc(C)c(C#N)c(Nc2cccc(Br)c2)n1`: the inhibition is -8.95% (inactive).

Regarding `O=c1oc2ccccc2c(CNc2ccccc2)c1[N+](=O)[O-]`, the inhibition was 11.8% (inactive).

Regarding `Cc1cccc(CS(=O)(=O)c2ncc(Cl)c(C(=O)Nc3ccc(F)cc3)n2)c1`, the inhibition is 53.3% (active).

For the compound `O=C(CNC(=O)c1ccc(F)cc1)c1ccccc1`, the inhibition is 90.2% (active).

For `O=c1cc(-c2ccc(O)cc2)oc2c([C@@H]3O[C@H](CO)[C@@H](O)[C@H](O)[C@H]3O)c(O)cc(O)c12`, the inhibition was 18.1% (inactive).

For `COC(=O)c1sccc1NS(=O)(=O)c1ccc(F)cc1F`, the inhibition is 11.9% (inactive).

`O=S(=O)(Cc1nnnn1-c1ccc(Br)cc1)c1ccc(F)cc1`: the inhibition was -1.52% (inactive).

Consider `CCN(CC)CCNCC(=O)Nc1ccc(Oc2ccccc2)cc1`, for which the inhibition is 3.13% (inactive).

Regarding `CCOC(=O)c1c(C)[nH]c(C(=O)COc2ccc3c(c2)OCO3)c1C`, the inhibition was 17.2% (inactive).

For the compound `Cc1cc2oc(=O)cc(CN3CCN(Cc4ccccc4)CC3)c2cc1C`, the inhibition is -3.23% (inactive).

In the case of `COc1ccc(CNC(=O)[C@H](Cc2c[nH]c3ccccc23)NC(C)=O)cc1OC`, the inhibition is -6.62% (inactive).

Consider `Oc1cccc(/C=N/Nc2ccc(Cl)nn2)c1O`, for which the inhibition was 60.3% (active).

For `COc1ccc(Cn2c(-c3ccc(Cl)cc3)c[n+]3ccccc23)cc1`, the inhibition was 96.6% (active).

Regarding `[2H]C(CCOS(N)(=O)=O)c1ccccc1` (configuration not stated), the inhibition was -5.48% (inactive).

Turning to `CC(=O)Nc1c2c(nn1-c1ccc(C)cc1C)CS(=O)C2` (configuration not stated), the inhibition is -1.19% (inactive).

In the case of `O=C(Cc1coc2ccc3ccccc3c12)NCc1cccs1`, the inhibition was 1.44% (inactive).

In the case of `CC(C)(C)n1nc2c(c1NC(=O)c1cc3ccccc3o1)CSC2`, the inhibition was -8.8% (inactive).

As to `O=C(CN1C(=O)c2cccc3cccc1c23)Nc1ccccc1`, the inhibition was -7.35% (inactive).

As to `Cc1cccc(NC(=O)c2nnn(-c3cccc(C(F)(F)F)c3)c2N)c1`, the inhibition was 31.4% (inactive).

Regarding `CCCc1ccc(OCCNC(=O)c2ccco2)cc1`, the inhibition was 78.3% (active).

As for `COc1cc(/C=N/NC(=S)Nc2cccnc2)cc(OC)c1O`, the inhibition is -4.42% (inactive).

With `O=C(Nn1cnnc1)c1cc(Cl)ccc1Cl`, the inhibition is 7.38% (inactive).

Take `CCOC(=O)c1ccc(NC(=O)CCn2c(=O)oc3ccccc32)cc1`: the inhibition is -8.48% (inactive).

Take `O=C(Cc1csc(Nc2nc(=S)[nH]c3ccccc23)n1)NCCCN1CCN(c2cccc(Cl)c2)CC1`: the inhibition is 15.7% (inactive).

`COc1ccc(/C=C/c2noc(-c3ccccc3OC(C)=O)n2)cc1`: the inhibition is 50.5% (active).

In the case of `C/C(=N\NC(=O)COc1c(C)cccc1C)c1cccs1`, the inhibition is 23.6% (inactive).

Take `Cc1ccccc1N1CC(C(=O)Nc2ccc3c(c2)OCO3)CC1=O` (configuration not stated): the inhibition is 21.6% (inactive).

Turning to `CCC(=O)Nc1ccc2c(c1)nc(CCN1CCN(c3ccccn3)CC1)n2C`, the inhibition was -4.67% (inactive).

`COc1cccc(-c2cccc(NC(=O)C3CCN(C4CCC4)CC3)c2)c1`: the inhibition was -10.9% (inactive).

For `O=C(Nc1ccc(N2CCOCC2)cc1)c1ccc2c(c1)OCO2`, the inhibition is 76.4% (active).

On to `O=C(CC1CCCCC1)NCc1ccc(F)cc1`, for which the inhibition was 61.1% (active).

`Cc1ccc(C(=O)NC(=S)Nc2ccccc2C)cc1`: the inhibition is 97.5% (active).

With `COc1ccccc1N1CCC(N2CCN(CC(C)(C)C)C(CCO)C2)CC1` (configuration not stated), the inhibition was -5.66% (inactive).

Regarding `NC(=O)Cn1cc(/C=N\NS(=O)(=O)c2ccccc2)c2ccccc21`, the inhibition is -5.18% (inactive).

Take `CN(Cc1ccccc1)CC(O)COc1ccc(CNCc2cc3ccccc3s2)cc1` (configuration not stated): the inhibition was -3.31% (inactive).

Take `Cc1ccc(C)c(N2CCN(S(=O)(=O)c3c(C)[nH]c(C)c3C(=O)N3CCCC3)CC2)c1`: the inhibition was 3.26% (inactive).

Regarding `FC(F)(F)c1nnc2sc(-c3ccco3)nn12`, the inhibition was 7.08% (inactive).

As to `COc1ccc(-n2nc(C(=O)Nc3cc(OC)c(OC)c(OC)c3)c3ccccc3c2=O)c(OC)c1`, the inhibition is -1.7% (inactive).

`CCCn1c(C(O)c2ccc(OCC)cc2)nc2ccccc21` (configuration not stated): the inhibition was -6.45% (inactive).

`COc1ccc(NCCc2ccccn2)cc1`: the inhibition was 85% (active).

For the compound `COc1cccc(C(=O)N/N=C(\C)c2cccc(NC(=O)c3ccc(F)cc3)c2)c1OC`, the inhibition was 77.4% (active).

For `COCCCNC(=S)NC(=O)c1ccccc1`, the inhibition was 50.8% (active).

Turning to `Cc1cc(NC(=O)CCC(=O)N(Cc2ccccc2)C(C(=O)NC2CCCC2)c2ccc(C)o2)no1` (configuration not stated), the inhibition is 11.3% (inactive).

Turning to `CCCc1cc(=O)oc2c(C)c(OCC(=O)N3CCC(C(=O)O)CC3)ccc12`, the inhibition was -4.56% (inactive).

With `O=C(C[n+]1ccccc1)N/N=C/c1ccc(O)cc1`, the inhibition was 30.3% (inactive).

In the case of `COc1cccc(CNc2nc3nc4c(c(=O)n3[nH]2)CCC4)c1`, the inhibition was -7.62% (inactive).

In the case of `Cc1cc2c(cc1S(=O)(=O)NCc1ccc(Cl)cc1)OCC(=O)N2`, the inhibition was -2.9% (inactive).

In the case of `Clc1ccccc1SCc1nc2ccccc2[nH]1`, the inhibition was 79.4% (active).

Consider `Cc1ccnc(Nc2nc3ccccc3s2)n1`, for which the inhibition is 76.8% (active).

For `CC(=O)c1sc(NC(=O)C2=NN(c3ccccc3)C(=O)CC2)nc1C`, the inhibition was 21.6% (inactive).

Take `COc1ccc(NC(=O)Cn2ncn3c(cc4ccccc43)c2=O)c(OC)c1OC`: the inhibition was -6.32% (inactive).

`CCCC[C@H]1COCCS(=O)(=O)N1Cc1cccc(Cl)c1`: the inhibition was -0.556% (inactive).

Take `Cc1cc(C)cc(NC(=O)C2CCCN2S(=O)(=O)c2cccc3cccnc23)c1` (configuration not stated): the inhibition was -0.303% (inactive).

As for `Cc1[nH][nH]c(=O)c1N=Nc1ccccc1`, the inhibition was -4.84% (inactive).

On to `Cc1ccc(N(CC(=O)NC2CCCCC2)C(=O)CCCC(=O)Nc2ccccn2)c(C)c1`, for which the inhibition was -5.94% (inactive).

Consider `Cc1ccn(CCC(=O)N2c3ccccc3CC2C)n1` (configuration not stated), for which the inhibition was -3.39% (inactive).
